Bioassay records deposited in PubChem by several laboratories.
Rows were chosen to be rich in hits. Some 1.7% of all compounds tested hit in one or more screens of this group.
eIF4H inh: inhibitors of RNA binding by human eIF4H; eIF4H fluorescence polarization binding assay; Q15056; 290,000 tested, 0.94% active; AID 2012; inhibition, % at 35 µM;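 further: calls also rest on retests at 20 µM and on dose response follow-up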
PABP1 MLLE inh: blocks PAM2 peptide binding to the PABP1 MLLE domain; P11940; GST-MLLE / FITC-PAM2 fluorescence polarization; inhibition, % at 20 µM; 360,000 tested, 0.36% active; AID 588489; in the data active means inhibition above about 35%, passing the limit was not always enough;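 further: plate controls were DMSO wells with GST-MLLE for no effect and wells lacking GST-MLLE protein for full effect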
EBV gp42 block: inhibitors of Epstein-Barr virus glycoprotein 42; Fluorescence polarization binding assay, mP read-out; inhibition, % (tested at 21.74 µM); 220,000 tested, 0.42% active; AID 1085; in the data active means inhibition above about 50%
Target sequence (Q1HVG2 whole entry, looked up): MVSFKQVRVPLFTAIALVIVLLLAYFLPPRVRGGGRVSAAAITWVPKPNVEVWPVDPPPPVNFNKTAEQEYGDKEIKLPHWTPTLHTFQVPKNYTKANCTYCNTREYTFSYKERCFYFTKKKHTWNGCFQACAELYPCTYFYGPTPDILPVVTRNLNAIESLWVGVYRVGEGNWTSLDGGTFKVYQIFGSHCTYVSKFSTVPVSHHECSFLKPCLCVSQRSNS
PABP FP inh: PABP-poly(A) binding inhibition; 290,000 tested, 1% active; AID 2014; PABP-poly(A) RNA binding, fluorescence polarization; calls only at 35 µM;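 further: calls also rest on retests at 20 µM and on dose response follow-up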
eIF4E-4G inh: inhibitors of eIF4E and eIF4G interaction in translation initiation. P63073+Q04637. inhibition, % at 21.7 µM. AID 782. TR-FRET eIF4E-eIF4GI(517-606) binding, 2 h. 220,000 tested, 0.37% active;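 active means inhibition above about 30%, limit read from the data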;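 further: 0% = full FRET control wells and 100% = background wells lacking eIF4GI fragment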
An asterisk follows results filed as active; i = inactive; ? = inconclusive; / = no result given; + = active, no number; [ ] = another dose, or the depositor's remark. Unless noted, how the calls were made is not given here.

SMILES | eIF4H inh | PABP1 MLLE inh | EBV gp42 block | PABP FP inh | eIF4E-4G inh
CC(C)[C@@H]1C=C(C(=O)O)O[C@H](OCCCCO)C1 | -3 | 3 | -9 | i | 97*
CCCNC(=O)NCCc1c(C)[nH]c2ccccc12 | -2 | 53* | 7 | i | -1
Cc1ccc(S(=O)(=O)c2cc3ccccc3oc2=O)cc1 | 5 | -75 | 6 | i | 13
CC(C)(Oc1ccc(Cl)cc1)C(=O)NCc1ccc(S(N)(=O)=O)cc1 | 66* | -1 | 8 | i | 10
NS(=O)(=O)c1ccc(CNC(=O)Cc2cccs2)cc1 | 58* | -28 | / | i | /
Cc1cccc(C)c1OCC(N)C(C)C (configuration not stated) | / | -120 | / | / | /
Cc1csc(CNC(=O)c2cc(COc3c(C)cccc3C)on2)n1 | -6 | 19 | / | i | /
CC(C)c1ccccc1NC(=O)Nc1nnc([C@@H]2C[C@H](O)[C@@H](CO)O2)s1 | / | 0 | / | / | /
C[C@@H]1CCCCO[C@@H](CN(C)C(=O)CCC(F)(F)F)[C@@H](C)CN([C@H](C)CO)C(=O)c2cc(N(C)C)ccc2O1 | / | -16 | / | / | /
O=C1C2C3C=CC(C3=C(c3ccccc3)c3ccccc3)C2C(=O)N1Cc1ccccc1 (configuration not stated) | 2 | -12 | 63* | i | 2
COc1ccc(NC(=O)CSc2nnc(-c3cccs3)n2C)cc1OC | -11 | 5 | -7 | i | 0
N#Cc1ccc2c(=O)n(-c3ccccc3)sc2c1 | / | 39* | / | / | /
N#C/C(=C\c1ccncc1)c1nc2ccccc2o1 | 1 | -18 | -4 | i | 96*
CC(=O)Nc1ccc(S(=O)(=O)NC(C)c2ccncc2)cc1 (configuration not stated) | / | 17 | / | / | /
Cc1cc(C)c2c(c1)NC(C(=O)O)C1CC=CC21 (configuration not stated) | 93* | 6 | / | + | /
O=C(NCN1C(=O)C2C3C=CC(C3)C2C1=O)Nc1ccccn1 (configuration not stated) | 7 | 0 | -7 | i | 4
O=C(N/N=C/C=C\c1ccco1)c1ccccn1 | 75* | 4 | -10 | + | -2
Cc1ccc(C(=O)/C=C/C(=O)O)cc1 | -1 | 44* | -4 | i | 9
CCCOC(=O)c1ccc(OCC(O)CN2CCN(C(=O)c3ccccc3)CC2)cc1 (configuration not stated) | -4 | -6 | 0 | i | 34*
CCn1c(N)c(C(=O)NCc2cccnc2)sc1=S | 1 | 38 | -7 | i | -6
CCN(CC)S(=O)(=O)c1cccc(-c2cn3cc(C)ccc3n2)c1 | 57* | 1 | 5 | i | 6
CCOc1ccccc1NC(=O)CCS(=O)(=O)c1ccc(OC)cc1 | 8 | 4 | -6 | ? | 3
CC(C)c1ccc(CNC(=O)C(=O)Nc2nccs2)cc1 | 3 | 2 | -17 | i | 0
Cc1ccc(S(=O)(=O)Cc2ccc(C(=O)O)o2)cc1 | 86* | 22 | 18 | + | 14
Cc1ccccc1NC(=O)CSc1nnc(-c2ccco2)n1N | / | 33 | / | / | /
SMILES | eIF4H inh | PABP1 MLLE inh | EBV gp42 block | PABP FP inh | eIF4E-4G inh
Cc1nc2cc(OCc3cc(C(=O)NC(C)c4cnn(C)c4)no3)ccc2s1 (configuration not stated) | -14 | -1 | / | i | /
CC1C2(C)OCC(C#N)(C(=N)O2)C1(C#N)C#N (configuration not stated) | 63* | / | 8 | + | 4
O=c1[nH]cnc2scc(-c3ccc(-c4ccccc4)cc3)c12 | 59 | -7 | 4 | + | 3
C[C@H]1O[C@H](O[C@H]2[C@H](O)[C@@H](O)[C@@H](O[C@H]3[C@H](O)[C@@H](O)C(O)O[C@@H]3CO)O[C@@H]2CO)[C@H](O)[C@@H](O)[C@@H]1N[C@H]1C=C(CO)[C@@H](O)[C@H](O)[C@H]1O (some centres not stated) | 7 | / | -14 | i | 0
Cc1ccc(C(=O)Nc2cccc(C(F)(F)F)c2)cc1NC(=O)c1[nH]cnc1C(N)=O | / | -7 | / | / | /
Cc1c(C(=O)O)cccc1-c1ccc(/C=N/n2cnnc2)o1 | 53* | -22 | / | + | /
Cc1ccc(-n2c(C)cc(C(=O)CSc3n[nH]c(N)n3)c2C)cc1 | -3 | -21 | -3 | i | -2
COCc1cc(C)c(C#N)c(=S)[nH]1 | -7 | 37* | -24 | i | 6
O=C(NC(=S)Nc1cccc2c(O)cccc12)c1ccccc1[N+](=O)[O-] | 75* | 17 | / | + | /
COC(=O)C1=C(C)N(Cc2ccccc2)C(=NCC2CC2)N[C@H]1c1ccccc1 | / | -78 | / | / | /
C/C(O)=C(/C=Nc1ccccc1)C(=O)Nc1ccccc1 | 12 | 3 | 10 | i | -2
COc1ccc(C2=C(CC(=O)O)C(=O)CC2)cc1 | 0 | -5 | -13 | i | 4
O=C(CSc1ccc2nnc(-c3ccccc3)n2n1)N1CCCCC1 | / | 40* | / | / | /
O=C1NN(c2ccc(Cl)c(Cl)c2)C(=O)/C1=C/c1cccc(OC(=O)c2cccs2)c1 | 82* | / | -9 | + | -5
O=C(COc1ccccc1)N/N=C/c1ccc([N+](=O)[O-])o1 | 51* | 6 | 2 | + | 3
CCn1c2ccccc2c2cc(NC(=O)c3ccc(Br)o3)ccc21 | 13 | 10 | 3 | i | 5
CC(NC(=O)C1CC1)c1ccc(-c2ccccc2)cc1 (configuration not stated) | 1 | -4 | / | i | /
Cc1nc2ccccc2c(=O)n1/N=C/c1c(O)ccc2oc3c(c12)CCCC3 | 22* | -4 | -16 | + | -12
CC1CCN(c2ccc(NC(=S)NC(=O)c3ccco3)cc2)CC1 | -4 | 18 | -8 | i | -7
CC(C)(CS(=O)(=O)[O-])NC(=O)CC[N+](C)(C)CCO | 88* | 1 | -9 | + | -16
COC(=O)c1cc(O)cc(OC)c1Oc1cc(C)cc(O)c1C(=O)O | 90* | -4 | -6 | + | -11
O=C1/C(=C/c2cccnc2)SC(=S)N1c1ccc(F)cc1 | 2 | 43* | 8 | i | -5
O=C(C(c1ccccc1)C(O)c1ccccc1)N1CCOCC1 (configuration not stated) | / | -5 | / | / | /
Cc1cc(C(=O)CSc2nnc(-c3ccncc3)n2-c2ccccc2)c(C)n1C | 120* | -41 | 6 | + | -11
O=C(Nc1cccc([N+](=O)[O-])c1)c1cc2ccccc2cc1O | 61* | -1 | 13 | + | -2
Fc1ccc(N2CCN(C3=Nc4cccc5cccc3c45)CC2)cc1 | 3 | -32 | -21 | i | 8
